# Where “and” joins values, the source holds several entries; their conditions need not be identical. Identical values can stand only once. Calls of active or inactive are those of the source. How the source made its calls: active means hit-call score of the fitted dose curve at least 0.9, where 1 is the maximum; inactive means score below 0.9.
# Experiment: CCTE_Shafer_MEA_acute_burst_percentage_mean: CCTE's Neural Acute Assay for Percentage of Spikes in a Burst, Shafer Lab (AID 2284017);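 on AC50: curve fitted for loss of signal so potency reflects decreased burst percentage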
# Outline: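 Well-level mean burst percentage from a 40-min recording after compound (0.03-40 uM) expressed as percent change from a 40-min baseline at 37C. Cultures: primary rat cortical neurons on MEA, dosed on DIV 13 or 15; fitted downward relative to DMSO.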
SMILES,outcome,AC50
FC(F)C(F)(F)OCC(Cn1cncn1)c1ccc(Cl)cc1Cl (stereo not drawn),inactive,
C=C(C)[C@H]1Cc2c(ccc3c2O[C@@H]2COc4cc(OC)c(OC)cc4[C@@H]2C3=O)O1,inactive,
CC(=NC#N)N(C)Cc1ccc(Cl)nc1,inactive,
COc1cc(OC)nc(Sc2cccc(Cl)c2C(=O)O)n1,inactive,
CCCOCC(=Nc1ccc(Cl)cc1C(F)(F)F)n1ccnc1,,2.71 µM (active)
CCc1cccc(C)c1N(C(=O)CCl)C(C)COC (stereo not drawn),,10.9 µM (active)
CC(C)[C@H](C(=O)O[C@H](C#N)c1cccc(Oc2ccccc2)c1)c1ccc(Cl)cc1,,0.958 µM (active)
CCOP(=S)(Oc1cnc(C(C)(C)C)nc1)OC(C)C (stereo not drawn),,35.6 µM (active)
CN1COCN(Cc2cnc(Cl)s2)C1=N[N+](=O)[O-],inactive,
CCOC(=O)CC(SP(=O)(OC)OC)C(=O)OCC (stereo not drawn),inactive,
Nc1c(Cl)cc([N+](=O)[O-])cc1Cl,,20 µM (active)
CSC1=N[C@@](C)(c2ccccc2)C(=O)N1Nc1ccccc1,,20 µM (active) and 24.4 µM (active)
C#CCC1=C(C)C(OC(=O)C2C(C=C(C)C)C2(C)C)CC1=O (stereo not drawn),,12.7 µM (active)
O=C(O)c1cc(Oc2ccc(C(F)(F)F)cc2Cl)ccc1[N+](=O)[O-],inactive,
C[N+]1(C)CCCCC1,inactive,
CN(C)NC(=O)CCC(=O)O,inactive,
CCOP(=O)(NC(C)C)Oc1ccc(SC)c(C)c1 (stereo not drawn),,30.2 µM (active)
CC[C@H](C)[C@H]1O[C@]2(C=C[C@@H]1C)C[C@@H]1C[C@@H](C/C=C(\C)[C@@H](O[C@H]3C[C@H](OC)[C@@H](O[C@H]4C[C@H](OC)[C@@H](NC)[C@H](C)O4)[C@H](C)O3)[C@@H](C)/C=C/C=C3\CO[C@@H]4[C@H](O)C(C)=C[C@@H](C(=O)O1)[C@]34O)O2,,26.6 nM (active) and 37.8 nM (active)

# Source: PubChem BioAssay (EPA / NIEHS)
